Source: PubChem BioAssay (NCATS)
Records with an inconclusive call do not appear. Activity calls are given as the source filed them. The call rests on the fitted dose curve; in most records, active means well fitted inhibition curve with a large enough effect; inconclusive means small, poorly fitted or top-dose-only effect; inactive means flat fitted curve, though single readings scatter.

What was measured:
Test in all cases: qHTS profiling for inhibitors of Plasmodium falciparum proliferation (AID 504749); further: nearly all actives have a fitted effect of over 60% in size
Conditions in all cases: P. falciparum in erythrocytes, SYBR Green DNA, 72 h; series mostly up to 28.7 µM
3D7 = tested on: 3D7
Method in brief: (§1)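 Fluorescence of SYBR Green-bound parasite DNA, read at 485/535 nm, served as the growth measure. Infected erythrocytes were cultured with compound 72 h; artemisinin (0.29 uM) and DMSO wells defined the normalization range.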

7G8 = tested on: 7G8
Method in brief: as §1

AS120 = tested on: AS120
Method in brief: as §1

ATS189 = tested on: ATS189
Method in brief: as §1

CP185 = tested on: CP185
Method in brief: as §1

CP191 = tested on: CP191
Method in brief: as §1

CP192 = tested on: CP192
Method in brief: as §1

CP194 = tested on: CP194
Method in brief: as §1

CP201 = tested on: CP201
Method in brief: as §1

CP247 = tested on: CP247
Method in brief: as §1

CP291 = tested on: CP291
Method in brief: as §1

CP305 = tested on: CP305
Method in brief: as §1

DIV30 = tested on: DIV30
Method in brief: as §1

GB4 = tested on: GB4
Method in brief: as §1

HB3 = tested on: HB3
Method in brief: as §1

P94_40 = tested on: P94_40
Method in brief: as §1

PC49 = tested on: PC49
Method in brief: as §1

TAB109 = tested on: TAB109
Method in brief: as §1

TAB113 = tested on: TAB113
Method in brief: as §1

W2 = tested on: W2
Method in brief: as §1

Measured: Potency

Oc1ccc(/C=C\c2cc(O)cc(O)c2)cc1
inactive: all assays above
